Bfl-1 A1 inh: caspase 3/7 activation in MEF A1-2A-BIM cells, primary screen, A1 inhibitor project, cell-based, luminescence, HTS; Caspase-Glo 3/7 luminescence, 3 h; percent of clofoctol response, vehicle zero; caspase activation, % (test concentration not listed); 330,000 tested, 0.066% active; AID 2462, 2010;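 active = over half of replicate activation scores above 10%, or exactly half above 10 with the replicate mean above 10; inconclusive = replicate mean below 10 yet half the replicates above 10; inactive = over half of replicates below 10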
Dyrk1A ADPGlo: rat Dyrk1A kinase inhibitors, primary screen, biochemical, single point, plate reader | ADP-Glo luminescence, NFATc1 peptide | inhibition, % at 12.5 µM | 310,000 tested, 0.43% active | AID 504441, 2011; in the data active = inhibition above about 50%
dFosB act: activators of delta FosB homodimer, primary screen, biochemical, fluorescence polarization, TAMRA-CDK5 oligo, single point; purified delta FosB; percent of positive-control signal above neutral wells; activation, % at 25 µM; 340,000 tested, 0.99% active; AID 493131, 2011;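 active = mean activation above about 17%, with every replicate also reaching it, limit read from the data, passing the limit was not always enough; inconclusive = only one of the two conditions met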
Beta2AR agonist: beta2AR agonists driving receptor internalization, primary screen, cell-based, FAP fluorogen, flow cytometry; Beta-2 adrenergic receptor (Homo sapiens), P07550; Am2.2-beta2AR cells; response, % (no concentration beside the values); 340,000 tested, 0.43% active;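 active = response above a set limit, near 3 SD of response in nonfluorescent compounds, cut at about 42% in these data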
Target sequence (P07550 whole entry, looked up): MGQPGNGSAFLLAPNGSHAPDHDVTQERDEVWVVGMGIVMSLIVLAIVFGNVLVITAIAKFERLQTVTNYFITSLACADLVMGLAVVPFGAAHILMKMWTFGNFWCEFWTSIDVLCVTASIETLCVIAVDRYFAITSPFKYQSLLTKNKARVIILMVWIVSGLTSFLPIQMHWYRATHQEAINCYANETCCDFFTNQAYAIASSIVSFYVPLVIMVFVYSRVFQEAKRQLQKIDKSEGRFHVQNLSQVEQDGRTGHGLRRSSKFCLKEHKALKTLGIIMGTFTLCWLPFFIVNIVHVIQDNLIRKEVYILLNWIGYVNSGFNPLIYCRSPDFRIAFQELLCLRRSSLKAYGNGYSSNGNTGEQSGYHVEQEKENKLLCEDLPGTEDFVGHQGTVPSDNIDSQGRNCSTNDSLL
Each line names hits and unclear results; the compound was inactive in the other large screens. Compounds with a hit are over-represented: about 1.6% of the library has one in this group of screens.

C#CCOCCOCCOCCNc1nc(N2CCN(C(=O)CCCCCCCCCCNC(=O)Cn3cc(CCCCCN)nn3)CC2)nc(N2CCN(C(=O)CCCCCCCCCCNC(=O)[C@@H]([C@H](C)O)n3cc(C)nn3)CC2)n1	Beta2AR agonist 55
CC(C)Cc1nc2oc3c(Cl)ncnc3c2c2c1CCCC2	none
COc1ccc(C(=O)NC(=S)Nc2cccc(NC(=O)c3ccco3)c2)cc1[N+](=O)[O-]	none (no result: Dyrk1A ADPGlo)
CCc1cc2c(=O)c(-c3cnn(-c4ccccc4)c3)c(C)oc2cc1OCC(=O)Nc1cccc(C)c1	Bfl-1 A1 inh 7.9 (no result: Dyrk1A ADPGlo)
CC(C)(C)c1cnnn1-c1ccc(C(=O)CCl)cc1	Beta2AR agonist 45
CSCCC(NS(=O)(=O)c1ccccc1F)C(=O)Nc1cccc(C)n1 (stereo not drawn)	none
Cc1nn(C)c(Cl)c1CN1CCC(CO)(CCOc2ccccc2)CC1	none
CSc1cccc(NC(=O)COC(=O)C2CCN(S(=O)(=O)c3ccccc3)CC2)c1	none
CCOC(=O)CCCNS(=O)(=O)c1c(C)ccc2nsnc12	Bfl-1 A1 inh 6.6
C#CCOCCOCCOCCNc1nc(N2CCN(C(=O)CCCCCCCCCCNC(=O)[C@H]([C@@H](C)CC)n3cc(CCCCN=C(N)N)nn3)CC2)nc(N2CCN(C(=O)CCCCCCCCCCNC(=O)[C@@H]([C@H](C)O)n3cc(C)nn3)CC2)n1	Beta2AR agonist 104
O=C(Nc1ccc(-c2nc3cc(NC(=O)c4cccs4)ccc3o2)cc1)c1cccs1	Bfl-1 A1 inh 17
Cc1c(CN2CCC(CO)(CCOc3ccccc3)CC2)[nH]c2c(Cl)cccc12	dFosB act 21
Cn1ccnc1Sc1cc(NCCCO)c([N+](=O)[O-])c2nonc12	Beta2AR agonist 46
Cc1cc(C(=O)Cn2cnc3ccccc3c2=O)c(C)n1C1CC1	none
Cc1ccc(NC(=O)c2ccc(NCCN)c([N+](=O)[O-])c2)cc1Cl	dFosB act 39
Cc1cc(C)c2nc(N(CCCN(C)C)C(=O)C3=COCCO3)sc2c1	none
COc1cc(OC)cc(-c2c(C#Cc3ccsc3)c3cc(-c4cccc5[nH]ccc45)ccc3n2C)c1	dFosB act 18
N#Cc1cccc(NC(=O)COC(=O)c2cc(S(=O)(=O)Nc3ccccc3Cl)ccc2O)c1	none
CCN(CC)CCCNC(=S)N1CCC(c2nc3ccccc3[nH]2)CC1	Bfl-1 A1 inh inconclusive
CCC(C(=O)NC1CCCC1)N(C(=O)Cn1nnc(-c2ccc(C)o2)n1)c1cccc(OC)c1 (stereo not drawn)	none
O=C(Cn1cc2c(n1)CCCC2)NCc1cccs1	none
C#CCOCCOCCOCCNc1nc(N2CCOCC2)nc(N2CCN(C(=O)CCCCCCCCCCNC(=O)[C@H]([C@@H](C)CC)n3cc(CCCCN=C(N)N)nn3)CC2)n1	none
COc1ccc(NC(=O)c2oc3ccccc3c2NC(=O)c2ccco2)c(OC)c1	none
CCOC(=O)c1c(C)n(-c2ccc(C)cc2)c2ccc(OCC(O)CNCC3CCCO3)cc12 (stereo not drawn)	dFosB act 30
CCOC(=O)c1c(C)[nH]c(C(=O)OCC(=O)Nc2ccc(OC)c(Cl)c2)c1C	dFosB act 140
COc1ccc(/C=C(/NC(=O)c2ccco2)C(=O)N2CCOCC2)cc1	Beta2AR agonist 49
CN(C)c1ncc(C2=C(Cl)C(=O)C(N3CCCC3)=C(Cl)C2=O)s1	Beta2AR agonist 76
O=[N+]([O-])c1c(NCCCO)cc(Sc2ccc(Cl)cc2)c2nonc12	none
COc1c(/C=C2\SC(=Nc3ccccc3Cl)NC2=O)cccc1[N+](=O)[O-]	Dyrk1A ADPGlo 53
COc1ccc(NC(=O)/C(Cl)=C(/Cl)S(=O)Cc2ccccc2)cn1 (stereo not drawn)	Beta2AR agonist 50
Cc1cc(O)c(C(=O)/C=C/c2cccc([N+](=O)[O-])c2)c(=O)o1	none (no result: Dyrk1A ADPGlo)
Cc1ccc(NC2=C/C(=N\S(=O)(=O)c3cccs3)c3ccccc3C2=O)c(C)c1	Beta2AR agonist 64
CCOC(=O)/C(=C\c1cccnc1)C(=O)c1cc(C(C)=O)c(Nc2ccccc2)s1	Bfl-1 A1 inh 22, Beta2AR agonist 104
CC1CCCCN1S(=O)(=O)c1ccc2c(c1)C(C)(C)C(=O)N2C (stereo not drawn)	none
CCOc1ccc(OCCC(=O)NNC(=O)c2cc(OC)c(OC)c(OC)c2)cc1	Beta2AR agonist 83

Screens: PubChem, several laboratories
